Results as given in paper PMC10726135, “HNF4α isoforms regulate the circadian balance between carbohydrate and lipid metabolism in the liver”.
The full ranking holds about 18,000 sequences; the median of “log2 normalized intensity” is about 0.39, and the highest 2% start at about 6.6. This is one part of a sample in which the highest values are shown more often than they occur.

target: T1, HNF4alpha2 (COS-7 nuclear extract) (Homo sapiens, UniProt P41235 1-474); assay: protein-binding microarray; COS-7 nuclear extract on double-stranded Agilent 4x180k PBM; binding buffer, salt, pH and temperature not given in the material; high values mean tight binding; conditions: chain copies: 2; label: 3' end of strand 1 on the slide; dsDNA, one strand shown
T1 sequence: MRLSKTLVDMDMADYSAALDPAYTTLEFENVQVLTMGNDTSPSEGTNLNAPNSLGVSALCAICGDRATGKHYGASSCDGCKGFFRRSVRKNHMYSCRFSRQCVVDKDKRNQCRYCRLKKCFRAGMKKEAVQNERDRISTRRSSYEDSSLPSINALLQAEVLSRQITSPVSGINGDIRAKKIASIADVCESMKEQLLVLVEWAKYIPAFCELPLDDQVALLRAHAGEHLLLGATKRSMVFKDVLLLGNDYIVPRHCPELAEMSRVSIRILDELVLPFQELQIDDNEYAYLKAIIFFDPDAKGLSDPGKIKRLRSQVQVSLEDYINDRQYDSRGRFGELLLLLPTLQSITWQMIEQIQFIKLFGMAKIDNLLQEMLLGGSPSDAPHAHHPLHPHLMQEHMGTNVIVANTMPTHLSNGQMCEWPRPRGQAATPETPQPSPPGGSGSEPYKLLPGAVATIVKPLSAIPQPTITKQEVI
Procedure, shortened: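 The binding signal is Agilent software's gProcessedSignal after background correction and normalization. Arrays were a custom Agilent SurePrint G3 4x180k design of double-stranded ~60-nt oligonucleotides with ~44,000 test sequences in quadruplicate, probed with nuclear extracts of COS-7 cells transiently expressing a human HNF4α isoform. Scans were made at 2-µm resolution on an Agilent G2565CA scanner.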

Sequence | binding signal
ACTCAGGATACCTAAGCCCCATGCTGATAAGCCTAGGGAGATTAGAGTATCGGTCGA | 1.32 log2 normalized intensity
GTCTTGAGCGCAAATGATCAAAGGTCGGTTGCCTAGGGAGATTAGAGTATCGGTCGA | 5.6 log2 normalized intensity
TATTCAAACAGAGGACAGTTGTGTTTGTTGGCCTAGGGAGATTAGAGTATCGGTCGA | 1.96 log2 normalized intensity
AATGTGCCCTTTGACCTCTCTCTCCTAACTGCCTAGGGAGATTAGAGTATCGGTCGA | 6.48 log2 normalized intensity
GGTGCTGATGTTAACACAAGTTATTACCGTGCCTAGGGAGATTAGAGTATCGGTCGA | 1.03 log2 normalized intensity
AGGGTCTTTGCAACTGTGTGTGGCCTGCACGCCTAGGGAGATTAGAGTATCGGTCGA | 1.38 log2 normalized intensity
AATTGACCTTTGATCACTCATGGGCAAGATGCCTAGGGAGATTAGAGTATCGGTCGA | 5.65 log2 normalized intensity
AAGGTTGGTCTTAGGACCACATGAGTAAACGCCTAGGGAGATTAGAGTATCGGTCGA | -0.756 log2 normalized intensity
CCCATCCGCAGTGGGAGAGCAAGGGTCAAGGCCTAGGGAGATTAGAGTATCGGTCGA | 3.57 log2 normalized intensity
ATTGGGTCCACACATTCCTAGACCTTTGACGCCTAGGGAGATTAGAGTATCGGTCGA | 3.26 log2 normalized intensity
TGTACAGGACCATGTTCTCCTAAAGTGACTGCCTAGGGAGATTAGAGTATCGGTCGA | -0.786 log2 normalized intensity
CCCACCCCCACGCCCCCCAGCGGAAGTCCAGCCTAGGGAGATTAGAGTATCGGTCGA | 6.97 log2 normalized intensity
TTTTTTTTCTTAATTGCCCTTTGCCCTTTGGCCTAGGGAGATTAGAGTATCGGTCGA | 8.54 log2 normalized intensity
CTGTGCTGCCCTTTGCCCTTTGGGAAGGGGGCCTAGGGAGATTAGAGTATCGGTCGA | 5.8 log2 normalized intensity
TATCCCTGGAGCCTTAGAAGATGACCTTTTGCCTAGGGAGATTAGAGTATCGGTCGA | 5.59 log2 normalized intensity
CATTGGACCCTCCCAGCCAAACCCCACTCCGCCTAGGGAGATTAGAGTATCGGTCGA | 5.01 log2 normalized intensity
TTAAATCCTATCCTAGGGTTAAAGTCTACAGCCTAGGGAGATTAGAGTATCGGTCGA | 4.31 log2 normalized intensity
TATCCAATAAAACACTATCTTCTTTCAGTGGCCTAGGGAGATTAGAGTATCGGTCGA | 0.883 log2 normalized intensity
CTGCAGTGTGACCTTTGCCTTCTTGACATCGCCTAGGGAGATTAGAGTATCGGTCGA | 5.94 log2 normalized intensity
TCTGATACATTGGACAACTGTACTTTGGACGCCTAGGGAGATTAGAGTATCGGTCGA | 7.2 log2 normalized intensity
ACAGCTAGTCTAGACTTTGCTTTCTTGGAGGCCTAGGGAGATTAGAGTATCGGTCGA | 1.24 log2 normalized intensity
CACACACACACACATTGCAGTATGCCCCCCGCCTAGGGAGATTAGAGTATCGGTCGA | 5.1 log2 normalized intensity
AGGGTTCAAACTCCAGCTCTGATACTTTCTGCCTAGGGAGATTAGAGTATCGGTCGA | 3.12 log2 normalized intensity
TTGTAGCCTCATTTCACCTTTGGTCTTTGGGCCTAGGGAGATTAGAGTATCGGTCGA | 4.78 log2 normalized intensity
TTCTCCAGGAAGTTCAGGCCTCGGCTTCATGCCTAGGGAGATTAGAGTATCGGTCGA | -0.98 log2 normalized intensity
CCACTGCGACCTTTGCCCTCCCTAAATCCAGCCTAGGGAGATTAGAGTATCGGTCGA | 6.95 log2 normalized intensity
GTGAACTTTGCCCTCTCTTTCTGGAACCTAGCCTAGGGAGATTAGAGTATCGGTCGA | 5.08 log2 normalized intensity

Sequence | binding signal
TTCACCCCATTTTGTCCCTCCCTGCAGCTGGCCTAGGGAGATTAGAGTATCGGTCGA | 4.07 log2 normalized intensity
GAGTTGGGGACAAAGTTCAAGGTCCAGCCTGCCTAGGGAGATTAGAGTATCGGTCGA | 5.28 log2 normalized intensity
CCCCCTTTTGCTTTCCGTTAGGCTACAGTGGCCTAGGGAGATTAGAGTATCGGTCGA | 1.03 log2 normalized intensity
ATGCATAGAAGTATGTCTGGGATTTGAAGGGCCTAGGGAGATTAGAGTATCGGTCGA | -0.542 log2 normalized intensity
CAGTGGGCCCAGAGCACAACCTTTGGCCGTGCCTAGGGAGATTAGAGTATCGGTCGA | 4.45 log2 normalized intensity
ATCCTTCTTGACCAGGCAAGCTTGACCTTTGCCTAGGGAGATTAGAGTATCGGTCGA | 7.07 log2 normalized intensity
GTCCCAGGGCAAAGGTCACCAGCTAAGCTGGCCTAGGGAGATTAGAGTATCGGTCGA | 5.83 log2 normalized intensity
AGTAACCTGACCCCCAGTGGAATGTGCCCTGCCTAGGGAGATTAGAGTATCGGTCGA | 3.87 log2 normalized intensity
GTTATCTATGGAACATGGACTTTGAACCTCGCCTAGGGAGATTAGAGTATCGGTCGA | 10.3 log2 normalized intensity
CAAGAGTGACCTTTGCTCCAGTTCCCAATAGCCTAGGGAGATTAGAGTATCGGTCGA | 6 log2 normalized intensity
AGGGTGACCCCTGTGGTACAGGCAGTGACTGCCTAGGGAGATTAGAGTATCGGTCGA | 1.48 log2 normalized intensity
TCCAAAATACGACCTTTGGACAGGGTGACGGCCTAGGGAGATTAGAGTATCGGTCGA | 6.8 log2 normalized intensity
CTGGGGCCACCCTCCTCTCTGGGTCAAAGGGCCTAGGGAGATTAGAGTATCGGTCGA | 4.74 log2 normalized intensity
ATATTAACCTTTGCCCCAGCTGTCACCCAGGCCTAGGGAGATTAGAGTATCGGTCGA | 5.03 log2 normalized intensity
CTTTAACGACCTTTGGACTTGAATTATCCTGCCTAGGGAGATTAGAGTATCGGTCGA | 7.84 log2 normalized intensity
AAGGTCAGCAAGCCTGGAGTTCTGATGTTCGCCTAGGGAGATTAGAGTATCGGTCGA | 0.534 log2 normalized intensity
GGGGCAGGTAAGTACCAATATTTGTTAAGTGCCTAGGGAGATTAGAGTATCGGTCGA | 1.08 log2 normalized intensity
ATTCCAAGAAGAGCCAATAGTACACATCAAGCCTAGGGAGATTAGAGTATCGGTCGA | -0.572 log2 normalized intensity
GAATAATCCCCTCCTGGACTTTGGTCTCATGCCTAGGGAGATTAGAGTATCGGTCGA | 7.15 log2 normalized intensity
CAGTTTTTGTTTGCACCTCACAGGAAGAACGCCTAGGGAGATTAGAGTATCGGTCGA | 1.15 log2 normalized intensity
CAAAGCCCCTTTCCACTCTACCGTCCTCCCGCCTAGGGAGATTAGAGTATCGGTCGA | 1.91 log2 normalized intensity
AGCAATACATTGAACTTTGAACACCTCTTCGCCTAGGGAGATTAGAGTATCGGTCGA | 5.41 log2 normalized intensity
TTCCCATTCATAAAATTACGCCACAGAGTTGCCTAGGGAGATTAGAGTATCGGTCGA | -0.871 log2 normalized intensity
CAAAGGGTCAAGTTCAGATCCTGGCCATGCGCCTAGGGAGATTAGAGTATCGGTCGA | 0.748 log2 normalized intensity
GACTCCAGTGATCTTATCGCCTAGTACTCCGCCTAGGGAGATTAGAGTATCGGTCGA | -0.841 log2 normalized intensity
CTTACTCTCTCCCTCCTCCTTTTTTTCCCCGCCTAGGGAGATTAGAGTATCGGTCGA | 2.98 log2 normalized intensity
GGGGAGGGCATGGACTTTGGAATTAAGGAGGCCTAGGGAGATTAGAGTATCGGTCGA | 5.45 log2 normalized intensity
